Test results taken from PubChem BioAssay (EPA / NIEHS).
Where “and” joins values, the source holds several entries; their conditions need not be identical. Equal entries are not always repeated. More than one record can exist for a structure, and the calls need not agree. Calls of active or inactive are those of the source. Rule for the calls, unless noted: active = hit-call score of the fitted dose curve at least 0.9, where 1 is the maximum; inactive = score below 0.9.

molecular target: Estrogen receptor (Homo sapiens) (UniProt P03372); test: OT_ERa_GFPERaERE_0480: Odyssey Thera (OT) 8-hour HeLa Transcription Induction Assay for Estrogen Receptor (AID 2283381)
Sequence (P03372 whole entry, looked up): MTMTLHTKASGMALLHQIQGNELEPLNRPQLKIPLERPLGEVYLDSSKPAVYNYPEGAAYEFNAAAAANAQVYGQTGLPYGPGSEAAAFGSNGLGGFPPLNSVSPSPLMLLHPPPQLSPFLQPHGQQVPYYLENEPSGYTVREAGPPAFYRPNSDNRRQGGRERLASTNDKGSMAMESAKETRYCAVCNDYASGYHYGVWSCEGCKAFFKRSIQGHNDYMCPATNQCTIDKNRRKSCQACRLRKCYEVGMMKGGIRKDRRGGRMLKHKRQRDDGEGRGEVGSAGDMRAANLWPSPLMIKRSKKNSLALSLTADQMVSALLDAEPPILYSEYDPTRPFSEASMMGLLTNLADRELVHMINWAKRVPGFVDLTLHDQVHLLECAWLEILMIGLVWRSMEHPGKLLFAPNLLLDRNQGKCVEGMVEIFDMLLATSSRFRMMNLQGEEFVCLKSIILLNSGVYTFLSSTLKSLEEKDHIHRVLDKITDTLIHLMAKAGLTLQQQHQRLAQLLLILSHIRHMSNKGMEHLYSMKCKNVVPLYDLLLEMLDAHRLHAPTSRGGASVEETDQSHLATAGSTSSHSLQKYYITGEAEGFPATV
Outline: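 Cells (HeLa) receive compound; after 8 h, reporter fluorescence is imaged and quantified by high-content analysis. Gain-of-signal relative to DMSO gives the endpoint.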

SMILES | outcome | AC50
CC1=C(C(=O)Nc2ccccc2)SCCO1 | inactive | 
Oc1ccccc1-c1ccccc1 | inactive | 
CCCCNC(=O)OCC#CI |  | 86.8 µM (active)
OC(c1ccc(Cl)cc1)(c1cncnc1)c1ccccc1Cl (centres undefined) |  | 12.1 µM (active)
N#CC(CCc1ccc(Cl)cc1)(Cn1cncn1)c1ccccc1 (centres undefined) | inactive | 
C=CCC1=C(C)C(OC(=O)C2C(C=C(C)C)C2(C)C)CC1=O (centres undefined) | inactive | 
Fc1ccc(Oc2ccnc3cc(Cl)cc(Cl)c23)cc1 | inactive | 
CCCCOC(=O)c1ccccc1C(=O)OCCCC |  | 34.7 µM (active) and 31.9 µM (active) and 23.8 µM (active)
C#CCOS(=O)OC1CCCCC1Oc1ccc(C(C)(C)C)cc1 (centres undefined) | inactive | 
CCOC(=O)C(Cl)Cc1cc(-n2nc(C)n(C(F)F)c2=O)c(F)cc1Cl (centres undefined) | inactive | 
CCc1nn(C)c(C(=O)NCc2ccc(C(C)(C)C)cc2)c1Cl | inactive | 
CON(C)C(=O)Nc1ccc(Cl)c(Cl)c1 | inactive | 
CCOc1cc(Oc2ccc(C(F)(F)F)cc2Cl)ccc1[N+](=O)[O-] | inactive | 
CC1COC(Cn2cncn2)(c2ccc(Oc3ccc(Cl)cc3)cc2Cl)O1 (centres undefined) | inactive | 
CCCCC(CC)COC(=O)c1ccccc1C(=O)OCC(CC)CCCC (centres undefined) | inactive | 
Cc1c(F)c(F)c(COC(=O)C2C(/C=C(\Cl)C(F)(F)F)C2(C)C)c(F)c1F (centres undefined) | inactive | 
CCNc1nc(Cl)nc(NC(C)C)n1 | inactive | 
COc1nc(NC(C)C)nc(NC(C)C)n1 | inactive | 
CO/C=C(/C(=O)OC)c1ccccc1Oc1cc(Oc2ccccc2C#N)ncn1 | inactive | 
O=C(Nc1ccccc1)Nc1ccnc(Cl)c1 | inactive | 
Cc1cc(Cl)ccc1OCC(=O)O | inactive | 
C=CCC1=C(C)[C@@H](OC(=O)[C@@H]2[C@@H](C=C(C)C)C2(C)C)CC1=O | inactive | 
COc1ccc(C(c2ccc(OC)cc2)C(Cl)(Cl)Cl)cc1 |  | 3.09 µM (active) and 3.24 µM (active) and 3.47 µM (active)
CCCCNC(=O)n1c(NC(=O)OC)nc2ccccc21 | inactive | 

molecular target: Estrogen receptor (Homo sapiens) (UniProt P03372); test: OT_ERa_GFPERaERE_0120: Odyssey Thera (OT) 2-hour HeLa Transcription Induction Assay for Estrogen Receptor (AID 2283382; active = hit-call score of the fitted dose curve at least 0.9, where 1 is the maximum)
Outline: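 Measures ESR1 pathway reporter gain-of-signal in HeLa cells after a 2-hour treatment, detected as fluorescent protein induction by microscopy, DMSO as baseline.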

SMILES | outcome | AC50
CC1=C(C(=O)Nc2ccccc2)SCCO1 | inactive | 
Oc1ccccc1-c1ccccc1 | inactive | 
CCCCNC(=O)OCC#CI |  | 12.1 µM (active)
OC(c1ccc(Cl)cc1)(c1cncnc1)c1ccccc1Cl (centres undefined) | inactive | 
N#CC(CCc1ccc(Cl)cc1)(Cn1cncn1)c1ccccc1 (centres undefined) | inactive | 
C=CCC1=C(C)C(OC(=O)C2C(C=C(C)C)C2(C)C)CC1=O (centres undefined) | inactive | 
Fc1ccc(Oc2ccnc3cc(Cl)cc(Cl)c23)cc1 | inactive | 
CCCCOC(=O)c1ccccc1C(=O)OCCCC |  | 30.6 µM (active) and 20.8 µM (active) and 24.9 µM (active)
C#CCOS(=O)OC1CCCCC1Oc1ccc(C(C)(C)C)cc1 (centres undefined) | inactive | 
CCOC(=O)C(Cl)Cc1cc(-n2nc(C)n(C(F)F)c2=O)c(F)cc1Cl (centres undefined) | inactive | 
CCc1nn(C)c(C(=O)NCc2ccc(C(C)(C)C)cc2)c1Cl | inactive | 
CON(C)C(=O)Nc1ccc(Cl)c(Cl)c1 | inactive | 
CCOc1cc(Oc2ccc(C(F)(F)F)cc2Cl)ccc1[N+](=O)[O-] | inactive | 
CC1COC(Cn2cncn2)(c2ccc(Oc3ccc(Cl)cc3)cc2Cl)O1 (centres undefined) | inactive | 
CCCCC(CC)COC(=O)c1ccccc1C(=O)OCC(CC)CCCC (centres undefined) | inactive | 
Cc1c(F)c(F)c(COC(=O)C2C(/C=C(\Cl)C(F)(F)F)C2(C)C)c(F)c1F (centres undefined) | inactive | 
CCNc1nc(Cl)nc(NC(C)C)n1 | inactive | 3.42 µM (active)
COc1nc(NC(C)C)nc(NC(C)C)n1 | inactive | 
CO/C=C(/C(=O)OC)c1ccccc1Oc1cc(Oc2ccccc2C#N)ncn1 | inactive | 
O=C(Nc1ccccc1)Nc1ccnc(Cl)c1 | inactive | 
Cc1cc(Cl)ccc1OCC(=O)O | inactive | 
C=CCC1=C(C)[C@@H](OC(=O)[C@@H]2[C@@H](C=C(C)C)C2(C)C)CC1=O | inactive | 
COc1ccc(C(c2ccc(OC)cc2)C(Cl)(Cl)Cl)cc1 |  | 2.7 µM (active) and 2.88 µM (active) and 2.66 µM (active)
CCCCNC(=O)n1c(NC(=O)OC)nc2ccccc21 | inactive | 
